{"source": "PubChem BioAssay (Tox21)", "note": "Records with an inconclusive call do not appear. Unmarked numbers belong to inactive results. Active and inactive are the calls of the source. The call rests on the fitted dose curve. On the % scale 0 is the no-effect control and ±100 the full control effect."}
{"molecular_target": "D(2) dopamine receptor (Homo sapiens) (UniProt P14416)", "sequence (P14416 whole entry, looked up)": "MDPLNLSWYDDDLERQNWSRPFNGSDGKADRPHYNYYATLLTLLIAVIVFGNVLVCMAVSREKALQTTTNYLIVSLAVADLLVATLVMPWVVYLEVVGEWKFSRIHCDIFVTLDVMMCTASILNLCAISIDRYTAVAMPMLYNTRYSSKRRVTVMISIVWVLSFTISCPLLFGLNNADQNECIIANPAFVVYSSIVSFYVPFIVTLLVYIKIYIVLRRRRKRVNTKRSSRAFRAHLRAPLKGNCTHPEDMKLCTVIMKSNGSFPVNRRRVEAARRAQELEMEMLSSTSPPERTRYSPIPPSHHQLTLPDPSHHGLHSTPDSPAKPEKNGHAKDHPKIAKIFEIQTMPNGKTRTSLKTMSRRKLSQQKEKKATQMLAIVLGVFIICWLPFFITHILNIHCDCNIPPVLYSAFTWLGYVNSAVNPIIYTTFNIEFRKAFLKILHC", "assay": "Dopamine D2 receptor (DRD2) small molecule agonists, cell-based qHTS assay (AID 1963594); further: nearly all actives have a fitted effect of over 35% in size", "settings": "HEK293-DRD2 cAMP HTRF, agonist mode, 30 min; series mostly up to 92.4 µM; activation: at the top concentration", "description": "National Center for Advancing Translational Sciences [NCATS]\nDivision of Preclinical Innovation [DPI]\nU.S. Environmental Protection Agency [EPA]\nNational Institutes of Environmental Health Sciences [NIEHS]\nNational Toxicology Program [NTP]\nU.S. Food and Drug Administration [FDA]\nDRD2 is the D2 subtype of the dopamine receptor, which is coupled to Gi subtype of G protein-coupled receptor. This G protein-coupled receptor inhibits adenylyl cyclase activity. The DRD2-HEK293 cell line stably expressing D2 dopamine receptor can be used for screening agonists and antagonists of interactions between D2 and its ligands. The Hek293-DRD2 cAMP assay is based on HTRF technology. It measures changes of cAMP accumulation in response to Gi coupled GPCR activation or inhibition.\nTox21 Assay Protocol Summary:\nDRD2-Hek293 cells were dispensed at 600 cells/3uL/well in 1536-well white plates using a Multidrop Dispenser. After the assay plates were incubated at a 37 C/5% CO2 incubator for 24 h, 1 uL of Ro20-1724 at final concentration of 0.1 mM was transferred to the assay plate by a Flying Reagent Dispenser. Following Ro20-1724 addition, 23 nL of compound dissolved in DMSO, positive controls or DMSO only was added to the assay plates via Wako pintool station. The assay plates were incubated at room temperature for 10 min. Next, 1 uL of NKH477 at 200nM was added into the plates. After the assay plates were incubated at room temperature for an additional 30 min, 2.5 ul/well of cAMP-d2 and 2.5 ul/well of anti-cAMP-cryptate were added respectively into the assay plates using a Flying Reagent Dispenser. The plates were incubated at room temperature for 1 h. The fluorescence intensity in the plates was measured at 340 nm excitation and 665 & 620 nm emission by an Envision plate reader."}
{"smiles": "NC(=O)c1ncn([C@@H]2O[C@H](CO)[C@@H](O)[C@H]2O)c1O", "activation": "-4.33% [at 42.5 µM]"}
{"smiles": "CCC(C)C1CCCCC1=O", "note": "(stereo not given)", "activation": "4.23%"}
{"smiles": "OC[C@H]1O[C@@H]2O[C@H]3[C@H](O)[C@@H](O)[C@@H](O[C@H]4[C@H](O)[C@@H](O)[C@@H](O[C@H]5[C@H](O)[C@@H](O)[C@@H](O[C@H]6[C@H](O)[C@@H](O)[C@@H](O[C@H]7[C@H](O)[C@@H](O)[C@@H](O[C@H]1[C@H](O)[C@H]2O)O[C@@H]7CO)O[C@@H]6CO)O[C@@H]5CO)O[C@@H]4CO)O[C@@H]3CO", "Potency": "inactive"}
{"smiles": "CC(C)CC(=O)O", "activation": "1.5%"}
{"smiles": "C1CCC(SSC2CCCCC2)CC1", "activation": "0.426%"}
{"smiles": "c1ccc(Nc2cccc3ccccc23)cc1", "Potency": "inactive"}
{"smiles": "CCCCCCCC/C=C\\CCCCCCCC(N)=O", "activation": "-0.0318%"}
{"smiles": "CCOc1c(N2CCOCC2)cnn(C)c1=O", "activation": "12.5% [at 42.5 µM]"}
{"smiles": "CCCCCCCCCCCC(=O)OC[C@@H](O)[C@H]1OC[C@H](OCCO)[C@H]1OCCO", "activation": "-0.127%"}
{"smiles": "Cc1ccc(/C(=C\\CN2CCCC2)c2ccccn2)cc1", "Potency": "inactive"}
{"smiles": "Oc1cc(O)c2c(c1)O[C@H](c1ccc(O)c(O)c1)[C@H](O)C2", "activation": "-31.6% [at 42.5 µM]"}
{"smiles": "FC(F)(F)C(F)(F)C(F)(F)C(F)(F)C(F)(F)C(F)(F)CCI", "activation": "18.7% [at 42.5 µM]"}
{"smiles": "Cc1cccnc1", "Potency": "inactive"}
{"smiles": "O=C(O)CNc1ccccc1", "activation": "7.71%"}
{"smiles": "CC(C)OC(=O)CCCCC(=O)OC(C)C", "activation": "0.291%"}
{"smiles": "O=C1NC2NC(=O)NC2N1", "note": "(stereo not given)", "activation": "1.68%"}
{"smiles": "Cc1cc(C)cc(OCC2CNC(=O)O2)c1", "note": "(stereo not given)", "activation": "0.917% [at 42.5 µM]"}
{"smiles": "Cc1cccc(C)c1[N+](=O)[O-]", "Potency": "inactive"}
{"smiles": "O=C1OC(=O)c2c(Cl)c(Cl)c(Cl)c(Cl)c21", "Potency": "inactive"}
{"smiles": "CC(C)OCCO", "activation": "6.63%"}
{"smiles": "O=C(OC(=O)c1ccccc1)c1ccccc1", "activation": "1.15%"}
{"smiles": "Cc1cccc(N(C)C(=S)Oc2ccc3ccccc3c2)c1", "Potency": "inactive"}
{"smiles": "CC(C)(N=C=O)c1cccc(C(C)(C)N=C=O)c1", "Potency": "inactive"}
{"smiles": "O=[N+]([O-])c1ccc2c(c1)Cc1ccccc1-2", "Potency": "inactive"}
{"smiles": "CNC(=O)NC", "activation": "0.584%"}
{"smiles": "Cc1ccc(C2OC[C@@H]3OC(c4ccc(C)cc4)O[C@H]([C@H](O)CO)[C@@H]3O2)cc1", "note": "(stereo not given in full)", "activation": "-0.0551%"}
{"smiles": "NC/C=C/C(=O)O", "activation": "11.9% [at 42.5 µM]"}
{"smiles": "COCC(O)CO", "note": "(stereo not given)", "activation": "-1.21%"}
{"smiles": "NNS(=O)(=O)c1ccc(Oc2ccc(S(=O)(=O)NN)cc2)cc1", "activation": "7.47%"}
{"smiles": "CCC(=O)Nc1cccc(N)c1", "activation": "-4.28%"}
{"smiles": "Cc1cc(N)no1", "activation": "-2.26%"}
{"smiles": "Cc1ccccc1C(N)=O", "activation": "-2.62%"}
{"smiles": "O=C1CCCCCCCCCCCCCCCO1", "activation": "4.44%"}
{"smiles": "C=C(C)C(=O)OC(C)C", "activation": "-1.79%"}
{"smiles": "CC(C)OC(=O)C(C)(C)Oc1ccc(C(=O)c2ccc(Cl)cc2)cc1", "activation": "-15.6% [at 42.5 µM]"}
{"smiles": "CCCC[C@H]1CN(CC2CCOCC2)C(=O)OC12CCN(C1(C)CCN(C(=O)c3c(C)ncnc3C)CC1)CC2", "activation": "4.31%"}
{"smiles": "O=C(Cn1ccnc1[N+](=O)[O-])NCc1ccccc1", "activation": "13.1% [at 42.5 µM]"}
{"smiles": "C=CC(C)CCC=C(C)C", "note": "(stereo not given)", "activation": "0.37%"}
{"smiles": "CC(C)(C)C1CCCCC1O", "note": "(stereo not given)", "activation": "-0.0632%"}
{"smiles": "COC(=O)c1sccc1S(N)(=O)=O", "activation": "2.09%"}
